PubChem BioAssay

Tests used:
[1] = system: Botulinum neurotoxin type F light chain protease (Clostridium botulinum); test: Botulinum neurotoxin type F light chain protease inhibition, multiplex microsphere flow cytometry, validation set (AID 588459); conditions: multiplex microsphere protease substrate cleavage assay, at 10 µM, hits give high values
[2] = target: Botulinum neurotoxin type A (Clostridium botulinum) (UniProt P0DPI0); test: BoNT/A light chain protease inhibitors, biochemical, multiplex microsphere flow cytometry, validation set (AID 588460); conditions: at 10 µM, hits give high values
[3] = target: Lethal factor (Bacillus anthracis) (UniProt P15917); test: Lethal factor protease inhibitors, Bacillus anthracis, multiplex microsphere cleavage assay, validation set (AID 588461); conditions: flow cytometry, at 10 µM, hits give high values

Measured: inhibition

Sequence of Botulinum neurotoxin type A (Clostridium botulinum) (P0DPI0 whole entry, looked up): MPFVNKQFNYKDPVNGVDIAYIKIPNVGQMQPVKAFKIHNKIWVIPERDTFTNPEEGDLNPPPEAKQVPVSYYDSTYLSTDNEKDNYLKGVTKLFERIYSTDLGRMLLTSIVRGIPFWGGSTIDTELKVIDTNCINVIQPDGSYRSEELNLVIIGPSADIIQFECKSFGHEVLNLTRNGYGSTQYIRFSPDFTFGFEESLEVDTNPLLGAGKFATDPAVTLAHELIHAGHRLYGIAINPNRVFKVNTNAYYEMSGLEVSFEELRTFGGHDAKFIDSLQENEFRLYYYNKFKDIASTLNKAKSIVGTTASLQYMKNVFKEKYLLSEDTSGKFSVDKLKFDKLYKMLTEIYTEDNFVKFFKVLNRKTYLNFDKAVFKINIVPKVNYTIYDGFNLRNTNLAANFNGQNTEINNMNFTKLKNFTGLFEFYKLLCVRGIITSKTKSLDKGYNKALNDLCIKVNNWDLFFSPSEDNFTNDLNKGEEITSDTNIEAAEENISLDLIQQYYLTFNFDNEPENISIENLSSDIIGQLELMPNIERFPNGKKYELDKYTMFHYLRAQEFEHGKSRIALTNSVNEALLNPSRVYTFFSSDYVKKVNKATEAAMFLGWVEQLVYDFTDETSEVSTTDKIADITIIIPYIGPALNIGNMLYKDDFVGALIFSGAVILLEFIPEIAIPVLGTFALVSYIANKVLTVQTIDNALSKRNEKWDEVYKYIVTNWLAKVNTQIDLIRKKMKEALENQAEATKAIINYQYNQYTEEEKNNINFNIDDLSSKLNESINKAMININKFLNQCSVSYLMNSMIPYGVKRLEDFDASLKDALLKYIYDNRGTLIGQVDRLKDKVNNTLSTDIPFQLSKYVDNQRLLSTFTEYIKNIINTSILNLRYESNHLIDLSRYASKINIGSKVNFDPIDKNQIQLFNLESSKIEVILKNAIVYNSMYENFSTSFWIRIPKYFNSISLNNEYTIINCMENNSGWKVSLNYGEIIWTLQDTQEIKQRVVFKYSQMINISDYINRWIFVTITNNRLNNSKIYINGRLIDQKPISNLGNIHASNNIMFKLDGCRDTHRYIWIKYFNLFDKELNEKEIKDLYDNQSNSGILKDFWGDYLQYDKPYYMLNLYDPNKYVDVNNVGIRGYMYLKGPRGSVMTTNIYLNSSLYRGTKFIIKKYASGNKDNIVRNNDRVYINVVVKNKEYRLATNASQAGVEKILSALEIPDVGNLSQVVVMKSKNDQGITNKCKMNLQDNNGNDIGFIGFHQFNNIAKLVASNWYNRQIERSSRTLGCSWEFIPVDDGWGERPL
Sequence of Lethal factor (Bacillus anthracis) (P15917 whole entry, looked up): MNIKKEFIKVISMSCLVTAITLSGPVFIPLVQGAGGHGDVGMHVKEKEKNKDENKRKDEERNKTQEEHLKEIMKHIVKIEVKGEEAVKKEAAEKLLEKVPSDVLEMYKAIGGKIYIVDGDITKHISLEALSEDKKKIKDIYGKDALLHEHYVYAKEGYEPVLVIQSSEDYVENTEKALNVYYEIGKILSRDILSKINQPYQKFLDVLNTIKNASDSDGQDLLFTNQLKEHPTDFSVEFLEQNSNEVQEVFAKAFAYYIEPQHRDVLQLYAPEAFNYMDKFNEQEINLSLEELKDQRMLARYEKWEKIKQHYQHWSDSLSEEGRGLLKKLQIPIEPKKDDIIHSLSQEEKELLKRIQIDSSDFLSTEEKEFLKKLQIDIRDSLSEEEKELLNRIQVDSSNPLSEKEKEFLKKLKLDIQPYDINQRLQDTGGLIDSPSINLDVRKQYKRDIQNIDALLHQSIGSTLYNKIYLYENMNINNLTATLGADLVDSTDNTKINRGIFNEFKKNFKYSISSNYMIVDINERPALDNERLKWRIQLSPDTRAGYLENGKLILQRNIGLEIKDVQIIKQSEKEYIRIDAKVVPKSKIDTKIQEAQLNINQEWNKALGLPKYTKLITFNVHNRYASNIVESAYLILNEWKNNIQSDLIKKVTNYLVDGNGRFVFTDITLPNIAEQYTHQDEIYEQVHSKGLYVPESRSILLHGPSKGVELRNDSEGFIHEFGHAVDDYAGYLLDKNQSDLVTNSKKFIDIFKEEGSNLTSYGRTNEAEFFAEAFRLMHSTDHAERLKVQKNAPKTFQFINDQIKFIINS

COc1ccc(C(=O)OCc2cc3cccc(C)c3[nH]c2=O)cc1
inactive: [1] 0.3% | [2] 0.7% | [3] -0.5%

Cc1cc(=O)oc2cc(OC(C)C(=O)NCC3CCCO3)ccc12 (configuration not stated)
inactive: [1] 3% | [2] 0.9% | [3] -4.8%

O=C(O)CCCCCN=C1CCc2ccccc2N1
inactive: [1] 1.6% | [2] -0.4% | [3] 0.8%

CCOc1ccc(C(=O)N2CCCC2C(=O)O)cc1 (configuration not stated)
inactive: [1] -1.3% | [2] 0.5% | [3] 1.5%

COc1ccc(/C=C/C(=O)Nc2ccccc2C(=O)O)cc1OC
inactive: [1] 2.5% | [2] -0.9% | [3] -6%

Cc1ccc2c(ccc(=S)n2C)c1
inactive: [1] 1.7% | [2] 0.8% | [3] 7.4%

CCNC(=S)N1CCN(CCN2C(=O)c3cccc4cccc(c34)C2=O)CC1
inactive: [1] 5.8% | [2] 3.7% | [3] 10.2%

O=C(NC1CCCCC1)c1cc2nc(-c3ccco3)cc(C(F)(F)F)n2n1
inactive: [1] 2.6% | [2] 1.2% | [3] 0.5%

O=C(O)CCSc1nc2ccccc2s1
inactive: [1] -0.7% | [2] -1.2% | [3] -9.8%

COc1ccc2[nH]c(C)c(CN3CCC(C)CC3)c(=O)c2c1
inactive: [1] -0.8% | [2] 0.1% | [3] -5.9%

CN(C)CCOC(C)(c1ccccc1)c1ccccn1 (configuration not stated)
inactive: [1] 1.4% | [2] 0.5% | [3] -3.8%

COc1cc(NC(=S)NC(=O)c2cccs2)ccc1NC(=O)C(C)C
inactive: [1] -2.2% | [2] 0.1% | [3] -4%

CC1(C)CC(CC(=O)Nc2nccs2)(c2ccccc2)CCO1 (configuration not stated)
inactive: [1] 3.8% | [2] 0.5% | [3] -1.9%

Cc1oc2c(CN3CCCC3)c(O)ccc2c(=O)c1-c1ccc(Cl)cc1
inactive: [1] -1.2% | [2] -0.3% | [3] -0.5%

COc1ccc2nc(Nc3nc(CSc4ccc(C)cc4)cc(=O)[nH]3)nc(C)c2c1
inactive: [1] 0.6% | [2] -0.3% | [3] 2%

Cn1cc(/C=C/C(=O)c2ccccc2)c2ccccc21
inactive: [1] -4.2% | [2] -0.5% | [3] -5.4%

CCOc1ccc(CC2c3cc(OCC)c(OCC)cc3CCN2C(=O)CN2CCN(C)CC2)cc1OCC (configuration not stated)
inactive: [1] -5.9% | [2] -1.4% | [3] 7.9%

CC(C)Cc1ccc(C(C)C(=O)Nc2ccc(O)cc2)cc1 (configuration not stated)
inactive: [1] -3.6% | [2] -1.3% | [3] -6.8%

CC(=O)N[C@@H](CS)C(=O)O
inactive: [1] 5.5% | [2] -0.8% | [3] 2.4%

CCc1cc2c(C)cc(=O)oc2cc1OC(=O)C1CCCN1C(=O)OC(C)(C)C (configuration not stated)
inactive: [1] 0.1% | [2] -1.6% | [3] -1.1%

CCOC(=O)C1CCCN(Cc2nc(Cc3cccc(F)c3)no2)C1 (configuration not stated)
inactive: [1] 0.1% | [2] -0.4% | [3] 0.6%

O=C1C(Cc2c[nH]c3ccccc23)NC(=S)N1Cc1ccccc1 (configuration not stated)
inactive: [1] -0.2% | [2] 0.3% | [3] -1.8%

COc1c2occc2c(OC)c2c(=O)cc(C(F)(F)C(F)(F)F)oc12
inactive: [1] 2.3% | [2] 0.5% | [3] 0.4%

O=Cc1ccc(N2CCCCC2)cc1
inactive: [1] -0.8% | [2] -0.3% | [3] -1.6%

CN(C)CCOc1ccccc1Cc1ccccc1
inactive: [1] 19.8% | [2] 1.6% | [3] 3.4%

Cc1cc(O)c(C(=O)Cc2csc(C)n2)c(O)c1
inactive: [1] -5.7% | [2] -2.4% | [3] 0.7%

COC(=O)c1cc(-c2ccc(C)o2)nc2ccccc12
inactive: [1] 1.8% | [2] 2% | [3] 2.2%

COc1ccc(NC(=S)NCCc2c[nH]c3ccccc23)cc1
inactive: [1] -0.4% | [2] -0.9% | [3] 0.4%

CC12CN3CC(C)(CN(C1)C3c1ccc([N+](=O)[O-])o1)C2 (configuration not stated)
inactive: [1] -3.2% | [2] -1.4% | [3] -5.6%

C#CCN(C)Cc1ccccc1
inactive: [1] 2.5% | [2] -0.5% | [3] -2.8%

Cc1cc(C)nc(NS(=O)(=O)c2ccc(N)cc2)n1
inactive: [1] 1.3% | [2] 2.1% | [3] 3.4%

C=CCn1c(N2CCCCCC2)nc2c1c(=O)n(C)c(=O)n2C
inactive: [1] 0.2% | [2] 1.4% | [3] -4.7%

COc1c2c(nc3occc13)C(CC=C(C)C)(OC)C(O)CC2 (configuration not stated)
inactive: [1] 0.8% | [2] 0.9% | [3] -4.1%

COc1cccc(N2CC(O)=C(c3nc4ccccc4c(=O)[nH]3)C2=N)c1
inactive: [1] -2.2% | [2] -1.1% | [3] -6.2%

Cc1ccc(S(=O)(=O)N2CCC(C(=O)N[C@@H](C)C(=O)NC3CCS(=O)(=O)C3)CC2)cc1 (some centres not stated)
inactive: [1] 2.1% | [2] 1.5% | [3] 11.8%

CCNC(=O)C(Cc1ccccc1)NC(=O)OCc1ccccc1 (configuration not stated)
inactive: [1] 0.3% | [2] -1.4% | [3] 5.5%

COc1ccc2c(c1OC)C(=O)OC2C1c2c(cc3c(c2OC)OCO3)CCN1C (configuration not stated)
inactive: [1] 0.2% | [2] -0.4% | [3] 0.2%

O=C(Nc1ccc(F)c([N+](=O)[O-])c1)c1ccc2c(c1)OCCO2
inactive: [1] -3.7% | [2] -2.7% | [3] -7.5%

Cc1ccc(C2CC(=O)C(C=NCCN3CCN(CC(=O)Nc4cc(C)cc(C)c4)CC3)=C(O)C2)cc1 (configuration not stated)
inactive: [1] 2% | [2] 0.6% | [3] 0.4%

CC1(C)C(=O)OC(/C=C\c2ccccc2)C(C)(C)C1=O (configuration not stated)
inactive: [1] 1.5% | [2] 0.1% | [3] 4.5%

Nc1nc(SCc2ccc([N+](=O)[O-])cc2)c2ncn(C3OC(CO)C(O)C3O)c2n1 (configuration not stated)
inactive: [1] 0.3% | [2] 1% | [3] 5%

C[C@]12CCC(=O)C=C1CC[C@@H]1[C@@H]2[C@@H](O)C[C@@]2(C)[C@H]1CC[C@]2(O)C(=O)CO
inactive: [1] 2.1% | [2] -1.4% | [3] -10.2%

COC(=O)c1cc(-c2c(C)oc3cc(OC)ccc3c2=O)c(C)o1
inactive: [1] -0.4% | [2] -2% | [3] -6.6%

CC(C)NNC(=O)c1ccncc1
inactive: [1] 1.2% | [2] 1.3% | [3] -7.1%

O=c1[nH]c(Cc2ccccc2)nc2c1oc1ccccc12
inactive: [1] 4.2% | [2] 0.2% | [3] 8.7%

CC(=O)C1=C(O)C(=O)N(CC(=O)O)C1c1ccccc1Cl (configuration not stated)
inactive: [1] -1.5% | [2] -0.5% | [3] -3%

CC1(C)Cc2ccccc2-c2n[nH]c(=S)n21
inactive: [1] -0.3% | [2] 0.5% | [3] 1.7%

O=c1[nH]c(=O)n([C@H]2C[C@H](O)[C@@H](CO)O2)cc1F
inactive: [1] 1.7% | [2] 1.3% | [3] 1.1%

Cc1cccc(N2CCN(C(=S)c3ccccc3)CC2)c1
inactive: [1] 3.3% | [2] -1.9% | [3] -2.9%

C[C@H](NC(=O)OC(C)(C)C)C(=O)NCC1CCC(C(=O)O)CC1 (some centres not stated)
inactive: [1] 2.7% | [2] -2.2% | [3] -1.1%

CCOc1ccc(CCn2c(-c3ccco3)nc3ccccc3c2=O)cc1OCC
inactive: [1] 3.5% | [2] -0.4% | [3] 11.4%

CCN(CC)C(=O)N1CCN(C)CC1
inactive: [1] -3.4% | [2] -0.7% | [3] 4.2%

COC(=O)c1cc(=O)c2ccc(OC)cc2o1
inactive: [1] -4.1% | [2] -0.9% | [3] 2.2%

COc1ccc(C2NC(=O)c3ccccc3N2)cc1OC (configuration not stated)
inactive: [1] -2.5% | [2] -0.1% | [3] -2.9%

NC[C@H]1O[C@H](O[C@H]2[C@H](O)[C@@H](O[C@H]3O[C@H](CO)[C@@H](O)[C@H](N)[C@H]3O)[C@H](N)C[C@@H]2N)[C@H](N)C[C@@H]1O
inactive: [1] 3.4% | [2] -1.1% | [3] -1.8%

COc1ccc2oc(=O)c(-c3nc(C)cs3)cc2c1
inactive: [1] 2.9% | [2] 1.9% | [3] -0.1%

CO[C@H]1C=CO[C@@]2(C)Oc3c(C)c(O)c4c(O)c(c(C=NN5CCN(C)CC5)c(O)c4c3C2=O)NC(=O)C(C)=CC=C[C@H](C)[C@H](O)[C@@H](C)[C@@H](O)[C@@H](C)[C@H](OC(C)=O)[C@@H]1C
inactive: [1] -7.2% | [2] 0.5% | [3] -7.3%

COc1ccccc1N1C(=O)C2CC(C)=C(C)CC2C1=O (configuration not stated)
inactive: [1] -2.6% | [2] -0.4% | [3] 3.9%

COc1ccc(CN2CCCCC2C(=O)Nc2ccc(OC)c(OCC(C)C)c2)cc1OC (configuration not stated)
inactive: [1] 0.9% | [2] 0.2% | [3] -1.3%
